Results reported in PubChem BioAssay AID624491 (Broad Institute, 2012).
Among all 1,800 compounds or so, about 1,400 (78%) were called active. About 2% were inconclusive and are not listed.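 Rule for the calls: active = fitted curve crossing a set activation limit at or below the highest valid dose tested; inconclusive = flat fit at 30 to 70% activation, or poor fit; inactive = the rest, including signal decreases.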 So high a share suggests a set chosen from earlier hits. A selection follows. Measured potencies and affinities stand elsewhere.

Experiment: blockers of NLG process in reporter cells – D54 ERlucT cells, luminescence, cherry-picks, dose response (AID 624491);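 note: signal gain reflects blocked N-linked glycosylation of a luciferase reporter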
Conditions: D54 ERlucT glycosylation luciferase reporter, 24 h, 100% = twice neutral-control luminescence; series mostly up to 19.5 µM; activation (NLG inhibition): at the top concentration

Activation (NLG inhibition), inactive:
CCN(c1ccccc1)S(=O)(=O)c1ccc(N)c(OC)c1 27.8%
c1ccc(CCNc2nc(-c3ccccn3)nc3ccccc23)cc1 -27%
COc1cccc(C2=NOC(C(=O)NCc3ccco3)C2)c1 (stereo not given) -0.205% [at 5 µM]
COc1ccc(C2=NOC(C(=O)NCc3ccco3)C2)cc1OC (stereo not given) 10.5%
COc1cc(CNc2ccc(O)cc2)cc(Br)c1OCc1ccccc1 -8.22%
COc1cc(C(=O)OC2CCCCC2=O)cc(OC)c1C (stereo not given) 41.1%
COc1cc(C(=O)OCC(=O)c2cc(C)n(C)c2C)cc(OC)c1OC 20.3%
CN(C)CCCN(C(=O)c1ccc(S(=O)(=O)N2CCc3ccccc3C2)cc1)c1nc2ccc(F)cc2s1 -14.2% [at 5 µM]
Cc1ccc(S(=O)(=O)N2CCCCC2CCNC(=O)C(=O)NCc2ccco2)cc1 (stereo not given) 23.6%
O=C(CSc1ncnc2nc[nH]c12)c1ccc([N+](=O)[O-])cc1 11.9%
CCOC(=O)/C=c1/s/c(=C\c2c(OC)ccc3ccccc23)c(=O)n1CC(=O)NCC1CCCO1 (stereo not given) 23.7%
CCOC(=O)c1[nH]c(C)c(C(=O)Nc2cccc(Cl)c2C)c1C 20.9%
Cc1ccc2c(CNCc3ccccc3)cc(=O)oc2c1 39.2%
CCOC(=O)n1c(=O)n(Cc2ccc(OC)cc2)c2ccccc21 8.03% [at 5 µM]
FC(F)(F)c1nnc2c(Sc3ccc(Cl)cc3)nc3ccccc3n12 30.9%
CC(=O)c1cccc(-c2ccnc3c2CC(C(=O)NCCc2ccccc2)O3)c1 (stereo not given) 12.8%
Cc1[nH]c2ccc(C(=O)OC(C)C(=O)NCc3ccccc3)cc2c1C (stereo not given) 7.75%
COc1ccc(-c2cc(-c3ccccc3)c(C#N)c(S(C)=O)n2)cc1 (stereo not given) 1.33%
C/C(CC(=O)NCc1ccc(Cl)cc1)=N\NC(=O)COc1ccc(C)cc1Br 37.5%
CC(=O)N1N=C(c2ccccc2)OC1c1ccc([N+](=O)[O-])s1 (stereo not given) 49.5%
CC1CN(C(=O)/C=C/c2ccc([N+](=O)[O-])s2)CC(C)O1 (stereo not given) -5.48%
CCOC(=O)c1c(C)c(C(=O)Nc2ccc(N(C)C)cc2)c(C)n1CC 44.7%
Cc1ccc(Nc2nc(-c3cccnc3)nc3ccccc23)cc1 8.8%
CC(Nc1nc(-c2cccnc2)nc2ccccc12)c1ccc(F)cc1 (stereo not given) 48.9%
O=C1c2ccccc2C(=O)C12OC2c1ccc(Cl)cc1Cl (stereo not given) 68.1%
Cc1ccc2nc(SCC(=O)Nc3ccc4sc(C)nc4c3)c(C#N)cc2c1 -4.3% [at 5 µM]
CCCCCCCCCCn1c2c(c(=N)c3c1CCC3)CCC2 86.7%
CCCn1c(=N)n(CC(=O)c2ccc([N+](=O)[O-])cc2)c2ccccc21 6.58%
Cn1c(Cl)cnc1C1CC(=O)c2cc(Cl)ccc2O1 (stereo not given) -17.9%
COc1ccc(OC)c(/C=C/c2ccc3cccc(O)c3n2)c1 -43%
COc1ccc(NC(=O)c2cccc(Oc3ccccc3)c2)cn1 34.3%
Cn1c(SCC(=O)c2ccccc2)ncc(C(=O)Nc2ccc(F)cc2)c1=O 63.3%
Cn1c(SCC(=O)c2ccccc2)ncc(C(=O)Nc2ccccc2)c1=O 80.2%
CCOc1ccc(Nc2nnc(SCc3nc4ccccc4c(=O)[nH]3)s2)cc1 117%
CC1=Nc2cc(C(=O)NCC3CCCO3)ccc2Sc2ccc(Br)cc21 (stereo not given) -2.76%
CC1(C(=O)NCc2ccccc2)Cc2c(-c3ccc(C(N)=O)cc3)ccnc2O1 (stereo not given) 36.3%
CC(=O)Nc1ccc(-c2ccnc3c2CC(C)(C(=O)NCc2ccco2)O3)cc1 (stereo not given) 38.4%
CC1(C(=O)NCc2cccs2)Cc2c(-c3ccc(C(N)=O)cc3)ccnc2O1 (stereo not given) 39.6%
O=C(NCCN1C(=O)S/C(=C\c2cccc(Cl)c2Cl)C1=O)C1=COCCO1 44.8%
CC[C@@H]1CC=C[C@H]2[C@H]1C(=O)N(Cc1ccccc1)[C@H]2c1ccoc1 22.8%
c1ccc2[nH]c3cc4ncnc4cc3nc2c1 3.68%
NS(=O)(=O)c1ccc(N=Nc2c(O)[nH]c3ccc(Br)cc23)cc1 26.4%
COc1ccc(CN(C)c2ncnc3sccc23)c(OC)c1OC 29.3%
CCc1ccccc1NC(=O)Cn1nnc(C(=O)NCc2cccs2)c1N 22.7% [at 5 µM]
O=C(NCc1ccc2c(c1)OCO2)c1cc([N+](=O)[O-])ccc1N1CCOCC1 -15.2%
COc1ccc(C(=O)/C=C/c2ccccc2F)c(OC(=O)c2ccc([N+](=O)[O-])cc2)c1 23%
CC1=C[C@@H](C)[C@@H](c2ccc(C(F)(F)F)cc2)OC1=O 31.7%
O=C(COc1ccc2c(-c3ccccc3)cc(=O)oc2c1)N[C@@H](Cc1c[nH]c2ccc(O)cc12)C(=O)O 18.2%
COc1ccc2c(c1)c1ccc3c(c1n2C)C(=O)C=CC3=O 31.4%
COc1cc2c(cc1OC)C(c1ccccc1)N(C(=O)CCl)CC2 (stereo not given) -90.9%
COc1ccc(CC(=O)NCc2ccccc2)cc1 49%
COc1ccc(NS(=O)(=O)c2cc(NC(=O)c3nn(C)c(=O)c4ccccc34)ccc2OC)cc1 39.3%
COc1cc2nc(NC(=O)c3ccccc3)sc(=O)c2cc1OC -2.97%
COc1ccc(C(=O)c2sc(Nc3ccccc3)nc2N)cc1OC 26%
COc1ccccc1N(C)S(=O)(=O)c1ccc(C(=O)OCC(=O)N2CCC2)cc1 37.2%
CC1CN(C(=O)c2cc(-c3ccc(Cl)s3)nc3ccccc23)CC(C)O1 (stereo not given) 114%
O=C(c1cc(-c2cccs2)nc2ccccc12)N1CCN(c2ccccc2)CC1 30.5%
O=C(N/N=C/c1ccc2c(c1)OCO2)c1sc2cc(Cl)ccc2c1Cl 31.9%
Oc1[nH]c(N=C2N=c3ccccc3=N2)c2ccccc12 623%
COc1cc(/C=C2/C(=O)N(C)C(=S)N2C)ccc1OCc1cccc(F)c1 7.41%
C(=N\Nc1nc2ccccc2[nH]1)/c1c[nH]c2ccccc12 22%
CCOC(=O)N1CCN(C(=O)c2cccc(N3C(=O)NC4CC3(C)Oc3ccc(Cl)cc34)c2)CC1 (stereo not given) 46.9%
O=C(c1cccc([N+](=O)[O-])c1)N1CCN(c2cccc(Cl)c2)CC1 32.1%
CCOc1ccc(C(=O)Nc2cc(-c3nc4ccccc4[nH]3)ccc2Cl)cc1[N+](=O)[O-] 22.3%
Cc1c(Cl)ccc2c(C(=O)Nc3cc(C(C)(C)C)on3)cc(-c3ccccn3)nc12 85.9%
O=C1COc2ccc(C(=O)/C=C/c3ccccc3)cc2N1 22.8%
COc1ccc(N2CC(C(=O)Nc3cc(C(F)(F)F)ccc3N3CCCC3)CC2=O)c(OC)c1 (stereo not given) 60.1%
O=C(Cc1ccc(Cl)cc1)Nc1ccccc1N1CCN(C(=O)c2ccccc2)CC1 74%
NC(=O)[C@H]1CC2(CC(c3cccc(NC(=O)COc4ccc(Cl)cc4)c3)=NO2)CN1C(=O)C(c1ccccc1)c1ccccc1 (stereo not given in full) 9.14%
O=C(COc1ccc(Oc2ccccc2)cc1)NCc1cn2ccccc2n1 35.6%
O=C(c1ccc(Cl)cc1)C(CN1CCCCC1)c1ccccc1 (stereo not given) -93.5%
Cc1cc(=O)oc2cc(OCC3CC(c4ccccc4)=NO3)ccc12 (stereo not given) 81.1%
CCOc1cc(/C=C/C(=O)c2ccc(C)cc2)ccc1OCC(=O)N(C)C -3.96%
CC(=O)Nc1ccc(/C=C/C(=O)c2ccc3c(c2)OCCO3)cc1 8.38%
COc1cc(/C=C/C(=O)c2ccc3c(c2)OCCO3)cc(OC)c1OC 19.1%
O=C(/C=C/c1ccncc1)c1ccc2c(c1)OCCO2 10.3%
O=C(C=Cc1ccc2c(c1)OCO2)C=Cc1ccc2c(c1)OCO2 3.68%
C=CCOc1ccc(C2C(C#N)=C(N)N(Nc3ccccc3)C3=C2C(=O)CCC3)cc1OC (stereo not given) 61%
Cc1cc(OC(C)C)nc(NCc2ccccc2)n1 2.85% [at 5 µM]
COc1ccc(Cn2c(=O)cc(N)n(-c3ccccc3C)c2=O)cc1 23.6%
Cn1c(N)c(C(=O)COC(=O)c2cc(S(=O)(=O)N3CCOCC3)ccc2F)c(=O)n(C)c1=O -21.7%
CCCCCCCCCCCCCCCC[n+]1ccc(/C=N/O)cc1 57.2%
Cc1ccc(OCCOC(=O)c2c(-c3ccccc3)noc2C)cc1 6.86%
Cc1cc(C)c(C)c(OC(=O)c2sc(Cl)nc2C)c1 -42.8%
COc1ccc(C(=O)c2sc(Nc3ccccc3)nc2N)cc1 22.2%
CN(C)c1ccc(/C=N/NC(=O)c2ccccc2Cl)cc1 37.5%
Cc1ccc(Cc2c(C)nc3nc(SCC(=O)NCc4ccco4)nn3c2C)cc1 35.5%
Cc1cc2cc(CNC(=O)Cc3cccs3)ccc2n1C -4.54%
CCOc1ccc(Nc2nc(Cc3nnc(SCC(=O)NCc4ccco4)n3CC)cs2)cc1 40.1%
S=c1[nH]nc(-c2cc(-c3ccccc3)n[nH]2)n1/N=C/C(Br)=C/c1ccccc1 -26.6%
COC(=O)CC1COc2ccccc2N1S(=O)(=O)c1ccc(OC)cc1 (stereo not given) 19.8%
COc1ccc(F)cc1C1=CC(=O)C[C@H](c2ccc3c(c2)OCO3)C1 20.3%
CN1CC(=O)N2C(c3ccc(Cl)cc3)c3[nH]c4ccccc4c3C[C@H]2C1=O (stereo not given in full) 57.6%
CCc1ccc(/C=N/NC(=O)c2cc(-c3ccncc3)nc3ccccc23)s1 38.8%
COc1cc(N=Nc2cccc(S(N)(=O)=O)c2)c2ccccc2c1N -28.1%
Oc1ccc(NCc2cccs2)cc1 -2.52%
OCC1OC(n2cnc3c(=S)nc[nH]c32)CC1O (stereo not given) 15.2%
Cc1ccc2nsnc2c1NC(=O)c1ccc([N+](=O)[O-])o1 0.238%
O=C(Nc1c(Cl)ccc2nsnc12)c1ccc([N+](=O)[O-])o1 -5.17%
Oc1ccc(N=Nc2ccccc2)o1 4.57%
CCCCCc1ccc(OCCC[n+]2ccccc2)c(CCCCC)c1 -7.5%
Cc1noc(C)c1COc1ccccc1C(=O)N1CCN(c2cccc(C(F)(F)F)c2)CC1 41.9%
CC1(C(=O)NCc2ccccc2)Cc2c(-c3ccccc3)ccnc2O1 (stereo not given) 30.5%
COc1ccc(CCCNC(=O)C2(C)Cc3c(-c4ccc5c(c4)OCO5)ccnc3O2)cc1 (stereo not given) 67.4%
CC1(C(=O)Nc2ccc(Cl)cc2)Cc2c(-c3ccc4c(c3)OCO4)ccnc2O1 (stereo not given) 2.48%
